hgDAF12 agonist = H. glycines DAF-12 receptor agonists, primary screen, cell-based, luminescence, HEK293, GAL4 fusion, UAS-luciferase. HEK293 GAL4-hgDAF12 UAS-luciferase reporter, agonist luminescence; normalized to butyrate control. 1.8% of 370,000 active. Nuclear hormone receptor DAF-12 (Heterodera glycines), GAL4 fusion. activation, % at 6.8 µM. AID 687014, 2013;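 active = activation above a cutoff set at the mean of all screened compounds plus 3 SD, cut at about 10% in these data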
ssDAF-12 act = S. stercoralis DAF-12 nuclear receptor activators, primary screen, cell-based, luminescence, HEK293, GRIP1 co-expression, lit1-tk-luc; activation, % at 6.8 µM; 1% of 370,000 active; HEK293 ssDAF-12/GRIP1 lit1-tk-luc reporter; % of 3 µM dafachronic acid response; Nuclear hormone receptor DAF-12 (Strongyloides stercoralis);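 active = activation above the mean over all tested compounds plus 3 SD, cut at about 0.9% in these data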
hcDAF-12 act = H. contortus DAF-12 nuclear receptor activators, primary screen, cell-based, luminescence, HEK293, lit1-tk-luc reporter; HEK293 hcDAF-12 lit1-tk-luc reporter; 0% DMSO, 100% Δ7-dafachronic acid; activation, % at 6.8 µM; 1.4% of 370,000 active; AID 652067, 2013;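 active = activation above the mean of all tested compounds plus 3 SD, cut at about 5.5% in these data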
DAX1 inh-1 = DAX1 (NR0B1) inhibitors, primary screen, cell-based, HEK293, Gal4-DAX1, luciferase luminescence; Nuclear receptor subfamily 0 group B member 1 (Homo sapiens), P51843; HEK293 Gal4-DAX1 luciferase reporter; inhibition, % at 6.75 µM; 0.99% of 340,000 active;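 active = inhibition above the mean over all tested compounds plus 3 SD, cut at about 4.2% in these data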;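 also: inhibition shows as a rise in luminescence from relieved DAX1 repression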
Target sequence (P51843 207-470 limits assumed): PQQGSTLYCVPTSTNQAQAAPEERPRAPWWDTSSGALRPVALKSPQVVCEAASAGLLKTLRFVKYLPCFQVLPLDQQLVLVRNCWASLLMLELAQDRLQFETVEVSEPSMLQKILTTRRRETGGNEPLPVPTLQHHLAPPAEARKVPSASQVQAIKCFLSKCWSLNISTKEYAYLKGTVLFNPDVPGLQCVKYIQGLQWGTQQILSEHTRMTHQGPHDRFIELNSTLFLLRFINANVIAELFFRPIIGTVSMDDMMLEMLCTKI
GAA850 FXN act = FXN promoter activators, primary screen, cell-based, luciferase luminescence, HEK293 lucGAA850. HEK293 lucGAA850 FXN promoter luciferase reporter, 24 h; percent of 10 µM SAHA response. activation, % at 6 µM. 0.56% of 360,000 active;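 active = activation above the average of all compounds screened plus 3 SD, cutoff fixed separately per campaign, cut at about 7.5% in these data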
DAX1 inh-2 = DAX1 (NR0B1) inhibitors on StAR promoter, primary screen, cell-based, luminescence, SF-1 (NR5A1), full-length DAX-1. HEK293T StAR-luciferase reporter, SF-1/DAX-1 repression relief. inhibition, % at 6.8 µM. 1.1% of 370,000 active. AID 652010, 2013;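 active = inhibition above the mean over all tested compounds plus 3 SD, cut at about 3.6% in these data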;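 also: higher inhibition means more luminescence from relief of DAX-1 repression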
Hits are given with their value; . = inactive; / = no result given. An excerpt weighted towards active compounds, which were near 4.5% of everything screened.

SMILES | hgDAF12 agonist | ssDAF-12 act | hcDAF-12 act | DAX1 inh-1 | GAA850 FXN act | DAX1 inh-2
COc1ccccc1CNC(=O)COC(=O)Cc1c[nH]c2ccccc12 | . | . | . | . | . | .
COC(=O)c1ccc2nc(NC(=O)CSCC(=O)OCC(=O)c3ccccc3)sc2c1 | 12.5 | . | . | . | . | .
O=c1oc2ccc(Cl)cc2nc1/C=C(\O)c1cccs1 | . | . | 5.6 | . | . | .
Cc1ccccc1NC(=S)NCCc1c[nH]c2ccccc12 | . | . | 6.0 | . | . | .
CCCC1(C(=O)O)NC(c2ccc(OC)cc2O)C2C(=O)N(c3ccc(OC)cc3)C(=O)C21 (stereo unspecified) | . | . | . | . | . | .
CN(C(=O)c1ccccc1OCC(=O)Nc1ccc(Br)cc1)c1ccccc1 | . | 1.0 | . | / | / | .
COc1ccc(Cl)cc1-c1nc(SCC(N)=O)n[nH]1 | . | . | . | . | . | .
Cc1cc(C(=O)NNC(=O)c2cccc(Cl)c2)no1 | . | . | . | / | . | .
CCN(CC)C1CCN(Cc2cn[nH]c2-c2ccc(OC)c(F)c2)C1 (stereo unspecified) | . | . | . | / | . | .
O=C(N/N=C1/CC2C=CCC12)c1ccco1 (stereo unspecified) | 11.4 | 1.0 | . | . | . | .
CC(C)CNC(=O)C1CSCCS(=O)(=O)N1Cc1ccccc1 (stereo unspecified) | . | . | . | / | / | .
CCN(CC)c1ccc(/C=N/NC(=O)c2cc3ccccc3[nH]2)cc1 | . | . | . | . | . | .
O=C(OCC#CCSc1nnc(-c2cccc3ccccc23)o1)C1CC1 | . | . | . | / | / | /
C/C(=C\c1ccc(Br)cc1)C(=O)c1c(C)cc(C)[nH]c1=O | . | . | . | . | . | .
CC(=O)C1=C(C)OC(N)=C(C#N)C1c1cccc2ccccc12 (stereo unspecified) | . | . | . | . | . | .
CC(C)CC(=O)N1CCN(C(=O)c2ccco2)CC1 | . | . | 5.7 | . | . | .
CCCCNC(=S)N/N=C/c1sccc1C | 10.9 | . | . | . | . | .
CC(C)(C)c1ccc(-c2nc(-c3ccncc3)no2)cc1 | . | . | . | . | . | 3.7
CCc1cc2c(=O)c(-c3nc4ccccc4n3C)c(COCC(=O)O)oc2cc1O | . | . | . | . | . | .
Cc1nn(-c2ccccc2)c2sc(C(=O)NCc3ccc4c(c3)OCO4)cc12 | . | . | . | / | / | .
COc1ccccc1NC(=O)Nc1cc(C(C)C)ccc1C | . | . | . | . | . | .
O=C(C1CCCN(S(=O)(=O)c2cccc3ccccc23)C1)N1CCN(Cc2ccccc2)CC1 (stereo unspecified) | . | . | . | / | / | .
Cc1nn(-c2ccccc2)c(N)c1N=Nc1ccc(Cl)cc1 | 18 | . | . | . | . | .
O=C(Nc1ccc(F)cc1)OCc1cn(Cc2cc(F)cc(F)c2)nn1 | . | . | . | / | / | .
COc1ccc(S[C@]2(C(=O)N3CCCC3)CC(=O)N(C(=O)C3CC3)[C@@H]2c2ccc(OC)cc2)cc1 | . | . | . | / | / | .
c1ccc(-c2csc3ncn4nnnc4c23)cc1 | . | 1.0 | . | . | . | .
COc1ccc(CCNC(=O)c2cc(-c3cccs3)on2)cc1OC | / | / | / | . | 16 | /
Cc1ccc(-c2csc(NC(=O)CSc3nc4ccccc4c(=O)n3CCCN(C)C)n2)cc1 | 13 | . | . | . | . | .

High-throughput results (PubChem)
